Compound activity (PubChem BioAssay)
Most compounds without a hit are left out; they make up all but 4% or so of the library.
ERAP1 HTS inh: inhibitors of human ERAP1 aminopeptidase | Q9NZ08 | recombinant ERAP1, Leu-AMC fluorescence, 60 min | inhibition, % at 10.7 µM | 340,000 tested, 0.15% active;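 active means mean replicate inhibition of at least 30%, or all replicates individually reaching that 30% level; inactive means mean below 30% and not every replicate reaching it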;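 further: 0% = neutral control wells and 100% = L-leucinethiol positive control wells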
MLL AF4-AF9 inh: inhibitors of human MLL-AF4/AF9 interaction; AlphaScreen, biotin-AF4 peptide binding to FLAG-AF9; inhibition, % at 10 µM; 350,000 tested, 0.47% active;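 active means every replicate reaching a set inhibition limit, whatever the replicate mean, cut at about 25% in these data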;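 further: 0% = plate neutral control median and 100% = total signal loss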
FGF22 binding: shifts melting point of recombinant human FGF22; Q9HCT0; recombinant FGF22 thermal shift, SYPRO orange fluorescence; percent of sucrose octasulfate shift, DMSO zero; activity (Tm shift, normalised), % at 9.99 µM; 340,000 tested, 1.5% active; AID 651658;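 active means mean Tm shift, scaled 0 neutral to 100 positive control, at about 1.3% or above, every replicate too, limit read from the data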
RAD52 anneal inh: blocks human RAD52 DNA annealing. 360,000 tested, 0.46% active. AID 651710. inhibition, % at 18.7 µM. P43351. recombinant RAD52 DNA annealing, FRET fluorescence;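 active means every replicate showing at least 50% inhibition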
Target sequence (P43351 whole entry, looked up): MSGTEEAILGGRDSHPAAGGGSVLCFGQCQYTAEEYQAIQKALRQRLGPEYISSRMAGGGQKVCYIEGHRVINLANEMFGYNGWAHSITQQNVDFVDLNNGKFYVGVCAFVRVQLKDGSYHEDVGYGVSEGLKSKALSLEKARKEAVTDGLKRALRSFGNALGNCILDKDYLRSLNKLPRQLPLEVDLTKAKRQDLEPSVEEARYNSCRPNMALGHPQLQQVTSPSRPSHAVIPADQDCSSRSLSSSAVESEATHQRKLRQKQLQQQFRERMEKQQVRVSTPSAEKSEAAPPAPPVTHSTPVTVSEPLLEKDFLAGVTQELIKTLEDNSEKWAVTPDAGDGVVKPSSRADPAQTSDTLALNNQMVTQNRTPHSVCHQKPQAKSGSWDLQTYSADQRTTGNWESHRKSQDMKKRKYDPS
DENV2 CPE: DENV2-induced cell death inhibition; AID 651640; CPE inhibition, % at 9.99 µM; 350,000 tested, 1.7% active; DENV2-infected cells, cytopathic effect rescue, plate reader; in the data active means CPE inhibition above about 20%, passing the limit was not always enough; tested in BHK-21 cells;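 further: 0% = median of neutral control wells and 100% = median of positive control wells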
* marks the source's active call; other numbers are inactive results; x = no result shown; ! = a repeat was not active.

SMILES | ERAP1 HTS inh | MLL AF4-AF9 inh | FGF22 binding | RAD52 anneal inh | DENV2 CPE
C/C(=N\NC(=O)c1cc(C)[nH]n1)c1ccc(-c2ccccc2)cc1 | 4.3 | -9.4 | 0.3 | -6.6 | 1.2
CCCCCC(=O)N1C[C@H](n2cc(COC(=O)c3ccccc3)nn2)[C@@H](O)C[C@@H]1c1ccc(Cl)cc1 | -2.1 | -0.9 | 0.0 | -8.7 | 53.5*
O=C(Nc1cccc(Cl)c1)Nc1sccc1-c1nc2ccccc2s1 | -3.5 | 4.6 | 0.3 | -29.5 | 63.4*
COc1ccc(NC(=O)Nc2ccc3c(c2)C(=O)N([C@H](C)CO)C[C@H](C)[C@H](CN(C)C(=O)CCC(F)(F)F)OCCCC[C@@H](C)O3)cc1 | x | x | -0.4 | x | -7.2
CCOc1ccc2oc(C(=O)NCC3CCCO3)c(C)c2c1 (stereo not drawn) | 3.2 | 1.1 | 0.0 | -9.7 | 64.2*
CCN(CC)S(=O)(=O)c1ccc2c(c1)nc(CCC(=O)OCC(=O)Nc1c(F)cccc1F)n2C | -1.3 | -2.1 | 0.0 | -37.2 | 45.5*
CCCNC(=O)N1CC2(C1)CN(C(=O)COC)[C@H](CO)c1[nH]c3cc(OC)ccc3c12 | -4.0 | -2.1 | 0.1 | -5.8 | 12.4
Cc1ccc(S(=O)(=O)N(C)C(=O)NC(=O)NS(=O)(=O)c2ccccc2)cc1 | -4.0 | -1.5 | 43.8* | 0.6 | -0.8
COc1cc(NC(=O)c2ccccc2Cl)c2ncccc2c1 | -0.1 | 0.4 | 0.1 | -11.3 | -0.2
O=C(NCc1ccccc1)C(c1ccc(C(F)(F)F)cc1)n1c(=O)c(-c2cc3ccccc3[nH]2)nc2ccccc21 (stereo not drawn) | x | -49.9 | -0.1 | -17.5 | 38.1*
C[C@@H]1CN([C@@H](C)CO)C(=O)c2cc(C#Cc3cccc(F)c3)cnc2O[C@H]1CN(C)C(=O)C1CCCCC1 | 1.7 | 0.5 | 0.5 | -32.1 | 21.7*!
CCC(=O)N(C)C[C@H]1Oc2ncc(-c3ccccc3C)cc2C(=O)N([C@H](C)CO)C[C@H]1C | -1.8 | -5.2 | 0.3 | 5.0 | -9.3
C[C@@H]1CN([C@@H](C)CO)C(=O)c2cc(NS(=O)(=O)c3cn(C)cn3)ccc2O[C@H]1CN(C)CC1CCCCC1 | -1.0 | -2.1 | -0.1 | -4.9 | -2.7
OC[C@@H]1[C@H](c2ccc(C#Cc3cccnc3)cc2)[C@H]2CN(Cc3ccccc3F)CCCCN12 | -0.7 | 10.0 | -0.4 | 53.9* | -24.3
O=C(C[C@@H]1CC[C@H]2[C@@H](COC[C@@H](O)CN2C(=O)Nc2ccc(Cl)c(Cl)c2)O1)NCc1ccc(Cl)c(Cl)c1 | -1.1 | 1.7 | 0.1 | -6.7 | -2.9
C[C@@H]1CCCCO[C@H](CN(C)C(=O)CCCN(C)C)[C@@H](C)CN([C@H](C)CO)C(=O)c2cc(NS(=O)(=O)c3ccc(Cl)cc3)ccc2O1 | -3.7 | -1.7 | -0.3 | 6.8 | 6.2
CSc1ncccc1C(=O)N1CCCC(C(=O)c2ccc3ccccc3c2)C1 (stereo not drawn) | -1.1 | -0.7 | 43.1* | -3.9 | 16.0
C[C@H](CO)N1C[C@H](C)[C@@H](CN(C)C(=O)C2CCC2)Oc2ncc(C#CC(C)(C)O)cc2C1=O | 0.4 | -0.9 | -0.1 | -0.1 | 23.0*
Cn1ccsc1=NC(=O)c1ccc(=O)[nH]c1 | 33.6* | -5.3 | 0.1 | -11.0 | -3.1
Cc1ccc(S(=O)(=O)N2C[C@H]3[C@H]4C(=O)N(c5ccccc5)C(=O)[C@H]4C[C@H](OC(=O)NCc4ccccc4)[C@@]3(O)C2)cc1 | -2.8 | -2.4 | 42.9* | -25.0 | 15.8
CN(C)CC(=O)Nc1ccc2c(c1)[C@H]1C[C@H](CC(=O)NCc3cc(F)ccc3F)O[C@H](CO)[C@H]1O2 | 1.6 | -0.4 | -0.1 | 6.8 | 7.6
CCN1CCn2c3c(c4cc(Cl)ccc42)CCCC31 (stereo not drawn) | x | 11.8 | x | x | x
Cc1ccc(C(=O)OCC(=O)Nc2ccccc2C(F)(F)F)cc1S(=O)(=O)N1CCCCC1 | 0.5 | 7.9 | -0.1 | -2.9 | 101.1*
CC1=NN(c2ccccc2)C(=O)/C1=C/N(C)C | -1.4 | -26.7 | 0.0 | -8.0 | 4.9
CN(CCc1ccccc1)C(=O)c1ccc(NC(=O)Cc2cccc(NC(=O)C3CCN(C(=O)C4CCC4)CC3)c2)cc1 | -3.4 | 2.0 | -0.4 | -36.9 | -3.0
SMILES | ERAP1 HTS inh | MLL AF4-AF9 inh | FGF22 binding | RAD52 anneal inh | DENV2 CPE
COc1ccc(-c2cn(CC[C@H]3CC[C@@H](NS(=O)(=O)c4ccccc4C)[C@H](CO)O3)nn2)cc1 | 0.1 | 0.2 | 0.2 | 10.8 | -15.5
Cn1ncc2c(=O)n(/N=C/c3ccccc3)cnc21 | -1.5 | -2.0 | 43.7* | -11.4 | 9.5
C[C@@H]1CN([C@@H](C)CO)S(=O)(=O)c2ccc(C3=CCCC3)cc2O[C@H]1CN(C)CC1CCCC1 | -8.6 | 6.2 | -0.1 | -71.9 | -7.7
O=C(CSc1nc(C(F)(F)F)cc(=O)[nH]1)N1CCOCC1 | 1.7 | -1.1 | -0.3 | -8.6 | -4.5
C[C@H](CO)N1C[C@H](C)[C@@H](CN(C)S(=O)(=O)c2ccccc2)OCCCC[C@H](C)Oc2ccc(NC(=O)Nc3ccc4c(c3)OCO4)cc2C1=O | -0.3 | 1.7 | -0.3 | -2.5 | 29.4*
Cc1cc(C)n2nc(C(=O)N3CCN(c4ccc([N+](=O)[O-])cc4)CC3)nc2n1 | 40.9* | 1.4 | 0.3 | -9.9 | 5.2
